# Laboratory results published in PubChem BioAssay (NCATS).
# Where “and” joins values, the source holds several entries; their conditions need not be identical. Identical values can stand only once. Records with an inconclusive call do not appear. Entries that show only a call come without a potency. A number with no mark means an inactive call. Calls of active or inactive are those of the source. Calls come from the whole dose curve; as a rule, active = well fitted curve in the direction sought with a large enough effect; inconclusive = small, poorly fitted or top-dose-only effect, or another doubt; inactive = no such curve, though single readings can be large; an effect the other way counts as inactive or inconclusive.
# How the values were obtained:
# [1] = qHTS assay to identify small molecule inhibitors of chordoma cells - UCH-1 (AID 1259355); note: nearly all actives have a fitted effect of over 55% in size; note: potency is the fitted concentration of half-maximal effect; series mostly up to about 46 µM
# Procedure, shortened: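 A 48hr growth-inhibition format: each drug tested at 15 concentrations together with added auranofin, camptothecin, doxorubicin, rubitecan and topotecan, with cell viability quantified as CellTiter-Glo luminescence.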
# [2] = qHTS assay for cell viability of HEK293 cells (AID 743288); conditions: ATP luminescence (CellTiter-Glo), 18 h; max response: hits give low values; note: nearly all actives have a fitted effect of over 50% in size
# Procedure, shortened: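 ATP luminescence (CellTiter-Glo) reports metabolically competent cell number after parental HEK293 cells, 2,000/well, were treated with DMSO-dissolved compounds for 18 h at 37 C; reagent incubation 30 min, room temperature.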
# [3] = qHTS assay for cell viability of the p53RE-bla HCT-116 cell line (AID 743292); note: nearly all actives have a fitted effect of over 55% in size
# Procedure, shortened: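 After plating at 4,000 cells per well and a 5 h rest at 37 C, HCT-116 cells carrying p53RE-bla received test chemicals in DMSO. Sixteen hours later at 37 C, CellTiter-Glo was added and luminescence recorded following 30 min at room temperature.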
smiles,measurement,setting,value
CC(=O)N[C@@H](C=O)[C@@H](O)[C@H](O)[C@H](O)CO,Potency,[1],inactive
CSCCC(N)C(=O)O (stereo unspecified),Potency,[1],inactive
Cc1ccc(S(=O)(=O)NC(=O)N[C@@H](C)Cc2ccccc2)cc1,Potency,[1],inactive
NC(N)=NCC1COC2(CCCCC2)O1 (stereo unspecified),Potency,[1],inactive
CN[C@@H]1[C@@H](O)[C@@H](O[C@@H]2[C@@H](O)[C@H](OC3OC(CN)=CCC3N)[C@@H](N)C[C@H]2N)OC[C@]1(C)O (stereo partly specified),Potency,[1],inactive
COc1ccc2c(c1)OC(C)(C)C(c1ccccc1)C2c1ccc(OCCN2CCCC2)cc1 (stereo unspecified),Potency,[1],inactive
CCCCCCOC(=O)c1cccnc1,Potency,[1],inactive
CC/C(=C(/CC)c1ccc(OP(=O)(O)O)cc1)c1ccc(OP(=O)(O)O)cc1,Potency,[1],inactive
CC(C)(C)CC(C)(C)c1cc(Cc2cc(C(C)(C)CC(C)(C)C)cc(-n3nc4ccccc4n3)c2O)c(O)c(-n2nc3ccccc3n2)c1,Potency,[1],inactive
c1ccc2c(c1)Sc1ccccc1N2CCN1CCCC1,Potency,[1],inactive
OCC1(CO)COC(C(Cl)(Cl)Cl)OC1,Potency,[1],inactive
O=[N+]([O-])O[C@@H]1CO[C@H]2[C@@H]1OC[C@@H]2O,Potency,[1],inactive
CC(=O)N[C@@H]1C(O[C@H]2O[C@H](C(=O)O)C(O)[C@H](O)[C@H]2O)[C@H](O)[C@@H](CO)O[C@H]1O[C@@H]1C(C(=O)O)O[C@@H](O[C@H]2[C@H](O)[C@@H](CO)OC(O)[C@@H]2NC(C)=O)[C@H](O)[C@H]1O (stereo partly specified),Potency,[1],inactive
C[C@H](O)CN(C)C,Potency,[1],inactive
CN(C)CCC(O)(c1ccccc1)c1ccccc1Cl (stereo unspecified),Potency,[1],inactive
CN1CCc2c(c3ccccc3n2Cc2ccccc2)C1,Potency,[1],inactive
CCN(CC)CCOC(=O)c1cccnc1,Potency,[1],inactive
C[S+](C)CCC(N)C(=O)O (stereo unspecified),Potency,[1],inactive
CC12CCC(C[N+](C)(CCC[N+](C)(C)C)C1)C2(C)C (stereo unspecified),Potency,[1],inactive
O=C(O[C@H]1CN2CCC1CC2)N1CCc2ccccc2[C@@H]1c1ccccc1,Potency,[1],inactive
O=C(O)CCCC/C=C(\c1ccccc1)c1cccnc1,Potency,[1],inactive
CC(=C\c1ccccc1)/C=C1/SC(=S)N(CC(=O)O)C1=O,Potency,[1],inactive
COc1ccc2c(c1)N(C[C@H](C)CN(C)C)c1ccccc1S2,Potency,[1],inactive
NC(=S)NS(=O)(=O)c1ccc(N)cc1,Potency,[1],inactive
CCOc1ccc(S(=O)(=O)O)c2cccnc12,Potency,[1],inactive
CC1(O)CCC(C(C)(C)O)CC1 (stereo unspecified),Potency,[1],inactive
CC(=O)N=c1sc(S(N)(=O)=O)nn1C,Potency,[1],inactive
CC[C@H]1NC(=O)[C@@H](NC(=O)c2ncccc2O)[C@@H](C)OC(=O)[C@H](c2ccccc2)NC(=O)[C@@H]2CC(=O)CCN2C(=O)[C@H](Cc2ccccc2)N(C)C(=O)[C@@H]2CCCN2C1=O,Potency,[1],inactive
CCCCCCCCCCCCCCCCOCCOCCOCCOCCOCCOCCOCCOCCOCCOCCOCCOCCOCCOCCOCCOCCOCCOCCOCCOCCO,Potency,[1],35.5 µM (active)
CC(C)CCC[C@@H](C)[C@H]1CC[C@H]2[C@@H]3CC[C@@H]4C[C@H](O)CC[C@]4(C)[C@H]3CC[C@]12C,Potency,[1],inactive
CC/C=C\C/C=C\C/C=C\C/C=C\C/C=C\C/C=C\CCC(=O)O,Potency,[1],inactive
CCN(CC)CCC(=O)N1c2ccccc2Sc2ccc(Cl)cc21,Potency,[1],inactive
CCN(CC)CCOc1ccc2nc(N(C)C)sc2c1,Potency,[1],inactive
CCCCCCCCCC(=O)NO,Potency,[1],inactive
C=C1[C@@H]2CC[C@@H](C2)C1(C)C,Potency,[1],inactive
O=C1NC(=O)[C@H]2[C@@H]1[C@@H]1C=C[C@H]2C1,Potency,[1],inactive
FCOC(C(F)(F)F)C(F)(F)F,Potency,[1],inactive
CC1(C)S[C@@H]2[C@H](NC(=O)C3(N)CCCCC3)C(=O)N2[C@H]1C(=O)O,Potency,[1],inactive
CC/C=C\C/C=C\C/C=C\CCCCCCCC(=O)O,max response,[2],-4.87%
same,outcome,[3],inactive
same,Potency,[1],inactive
Oc1cccc(O)c1O,max response,[2],-17.5%
same,outcome,[3],inactive
same,Potency,[1],inactive
OC[C@H]1O[C@@H]2O[C@H]3[C@H](O)[C@@H](O)[C@@H](O[C@H]4[C@H](O)[C@@H](O)[C@@H](O[C@H]5[C@H](O)[C@@H](O)[C@@H](O[C@H]6[C@H](O)[C@@H](O)[C@@H](O[C@H]7[C@H](O)[C@@H](O)[C@@H](O[C@H]1[C@H](O)[C@H]2O)O[C@@H]7CO)O[C@@H]6CO)O[C@@H]5CO)O[C@@H]4CO)O[C@@H]3CO,max response,[2],-12.8% and 1.56%
same,outcome,[3],inactive
same,Potency,[1],inactive
CC(O)CN(C)C (stereo unspecified),Potency,[1],inactive
NC(N)=O,max response,[2],0.964%
same,outcome,[3],inactive
same,Potency,[1],inactive
C=CCCCCCCCCC(=O)OC,Potency,[1],inactive
CO[C@@H]1[C@H](OC(=O)/C=C/C=C/C=C/C=C/C(=O)O)CC[C@]2(CO2)[C@H]1[C@@]1(C)O[C@@H]1CC=C(C)C,max response,[2],-10.5%
same,outcome,[3],inactive
same,Potency,[1],inactive
CCCCC(CC)COS(=O)(=O)O (stereo unspecified),max response,[2],8.79%
same,outcome,[3],inactive
same,Potency,[1],inactive
CO/N=C(/C(=O)N[C@@H]1C(=O)N2C(C(=O)O)=C(COC(N)=O)CS[C@H]12)c1ccco1,max response,[2],2.57%
same,outcome,[3],inactive
same,Potency,[1],inactive
O=c1n(CC2CO2)c(=O)n(CC2CO2)c(=O)n1CC1CO1 (stereo unspecified),max response,[2],-25.2% and -21.7%
same,outcome,[3],inactive
same,Potency,[1],inactive
OCl,max response,[2],-19.9%
same,outcome,[3],inactive
same,Potency,[1],inactive
CC(C)(C)c1ccc2c(S(=O)(=O)O)c(C(C)(C)C)ccc2c1,Potency,[1],inactive
CCOC(=O)C1=C(COCCN)NC(C)=C(C(=O)OC)C1c1ccccc1Cl (stereo unspecified),Potency,[1],inactive
CC(C)=CCC/C(C)=C/CC/C(C)=C/CC/C=C(\C)CC/C=C(\C)CCC=C(C)C,Potency,[1],inactive
CN(CCO)CC(O)Cn1cnc2c1c(=O)n(C)c(=O)n2C (stereo unspecified) (tested in a mixture with another compound),max response,[2],-3.27%
same,outcome,[3],inactive
same,Potency,[1],inactive
CO,max response,[2],1.36%
same,outcome,[3],inactive
same,Potency,[1],inactive
